This passage reports reporter increase results from PubChem BioAssay AID602393 (Broad Institute, 2012).

Out of some 350,000 compounds screened, about 7,000 (2%) were called active. Many of the other results were omitted from the sample, so actives are more common in it than they were. A number with no mark means an inactive call. Rule as the data show it: active = activation above about 40%; inconclusive = no clear call, values can overlap the other calls; inactive = below that.

The test in a line: Bmi1 luciferase reporter increase in mESCs, primary screen, esBAF inhibitor project, mouse ES cells, Bmi1 luciferase knock-in, single point (AID 602393).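 Also: 0% = median of the plate's neutral control wells and 100% = double that signal; a rise in the Bmi1 reporter signal indicates esBAF inhibition.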 Particulars: 24 h, at 12.5 µM, active compounds read high, 100% = twice the neutral-well signal. Background: A reporter such as luciferase makes a cellular process visible.
On to `NS(=O)(=O)c1ccc(N=Nc2c(O)[nH]c3ccc(Br)cc23)cc1`, for which the reporter increase is -6.6%.
The figure for `C[C@H](CO)N1C[C@H](C)[C@@H](CN(C)C(=O)C2CCC2)Oc2cc(C3=CCCCC3)ccc2S1(=O)=O` is 0.47%.
As to `COc1ccc(CNc2ncnc3ccccc23)cc1`, the reporter increase was -11.7%.
For `O=C(CN1CCOCC1)NCC[C@@H]1CC[C@@H](NC(=O)Nc2ccccc2)[C@H](CO)O1`, the reporter increase was -0.967%.
For `O=C1N=C(N2CCOCC2)S/C1=C\C=C/c1ccccc1`, the reporter increase is 55.8% (active).
`CCCOC(=O)C1=C(C)NC2=C(C(=O)C(C(=O)OC)C(C)C2)C1c1ccc(N(C)C)cc1` (stereo not given): the reporter increase is 8.57%.
For the compound `O=C(Cc1ccccn1)N1[C@@H]2CNc3ccccc3[C@@H]2[C@@H]1CO`, the reporter increase is -1.83%.
Take `C=CCc1c(C)nc2cc(-c3ccccc3)[nH]n2c1=O`: the reporter increase was 34.3%.
In the case of `C[C@H]1CN([C@@H](C)CO)C(=O)c2cc(N(C)C)ccc2O[C@@H]1CN(C)C(=O)Nc1ccc2c(c1)OCO2` it was 0.253%; in that of `Cc1ccc(C(=O)Nc2ncccc2C)cc1S(=O)(=O)N1CCOCC1`, 3.68%.
The figure for `COc1ccc(C(=O)COC(=O)C(O)c2ccccc2)c(OC)c1` (stereo not given) is 67.1% (active).
The figure for `Cc1ccccc1S(=O)(=O)NCC[C@@H]1CC[C@@H](NS(=O)(=O)c2ccccc2C)[C@@H](CO)O1` is 2.87%; for `C[C@H](CO)N1C[C@H](C)[C@H](CN(C)CC2CCCCC2)Oc2c(NC(=O)c3cnccn3)cccc2C1=O` it is -2.88%; for `Cc1ccc(NC(=O)NC2CCCCC2)cc1S(=O)(=O)N1CCOCC1` it is -1.63%.
For the compound `O=C(C[C@H]1CC[C@@H](NC(=O)Nc2ccc(C(F)(F)F)cc2)[C@H](CO)O1)NCc1cc(F)cc(F)c1`, the reporter increase was 2.19%.
In the case of `c1ccc2cc3[nH]c(CN4CCCCC4)nc3cc2c1`, the reporter increase is 43.8% (active).
In the case of `C/C=C/c1cnc2c(c1)C(=O)N([C@H](C)CO)C[C@H](C)[C@@H](CN(C)S(=O)(=O)c1ccccc1F)O2` it was 0.934%.
In the case of `Cc1c(CCC(=O)O)c(=O)oc2cc(OCc3ccc(Br)cc3)ccc12` it was 14.3%.
For the compound `CCn1c(SCC(=O)N(C)C2CCS(=O)(=O)C2)nnc1-c1cccs1` (stereo not given), the reporter increase was -1.83%.
In the case of `CC(C)Sc1ncnc2c1cnn2-c1ccccc1` it was 19%; in that of `Clc1ccc(CN2CCCCCC2)cc1Cl`, -0.902%.
The figure for `O=C(Cc1ccc(Cl)cc1)NC(=S)Nc1ccccc1O` is 2.82%.
In the case of `C[C@@H]1CN([C@H](C)CO)C(=O)c2cc(NC(=O)CCCN(C)C)ccc2O[C@@H](C)CCCCO[C@H]1CN(C)CC1CCCCC1` it was -2.94%; in that of `O=C(OCC(=O)N1CCCCCC1)c1cccc(Cl)c1Cl`, 46.9% (active).
Take `O=C(CN1CCN(c2ccc(Cl)cc2)CC1)c1ccccc1`: the reporter increase was -0.082%.
Regarding `CO[C@H]1CN(C)C(=O)c2cc(NS(C)(=O)=O)ccc2OC[C@@H](C)N(C(=O)NC(C)C)C[C@@H]1C`, the reporter increase was -1.56%.
In the case of `O=C(CN1CCOCC1)Nc1cccc([N+](=O)[O-])c1` it was -2.52%.
The figure for `Cc1cccc(NC(=O)c2ccc3ccccc3n2)n1` is 25.2%.
Consider `O=C(Nc1ccc2c(c1)CCC2)c1ccc(Br)s1`, for which the reporter increase was 21.7%.
Regarding `O=C(c1cc(-c2ccc(Cl)cc2)on1)N1CCN(c2ccccc2)CC1`, the reporter increase is 60.8% (active).
In the case of `COc1ccc(-n2cnc3cc(NCc4ccco4)ccc32)cc1`, the reporter increase is 56.7% (active).
In the case of `COc1ccc(S(=O)(=O)Nc2ccc3c(c2)CC(=O)N([C@@H](C)CO)C[C@@H](C)[C@H](CN(C)S(=O)(=O)c2ccccc2)O3)cc1` it was 4.43%.
Consider `CSCCNC(=O)c1ccc2nc(Cc3ccccc3F)oc2c1`, for which the reporter increase was 70.4% (active).
The figure for `CC(=O)NC(c1cccc(F)c1)c1nc(-c2cccc(F)c2)cs1` (stereo not given) is 1.42%; for `CC(=O)N1[C@H](CO)[C@H](c2ccc(-c3ccccc3)cc2)[C@H]1CNC(=O)C1CC1` it is 2.48%.
The figure for `Cc1ccc(SCC(=O)NC(=O)NCc2ccco2)c(C)c1` is -6.07%.
Take `COc1cccc(/C(C)=N/Nc2ncc(Cl)cc2Cl)c1`: the reporter increase was 54% (active).
In the case of `COc1ccc(NC2=CC(=S)NC(C)(C)C2)cc1` it was 1.51%; in that of `COc1ccccc1-c1cnc2c(c1)C(=O)N([C@H](C)CO)C[C@H](C)[C@H](CN(C)C(=O)CN(C)C)O2`, -4.34%; in that of `Cc1ccc(S(=O)(=O)NCC[C@@H]2CC[C@@H](NC(=O)CCN3CCCCC3)[C@@H](CO)O2)cc1`, -6.37%.
The figure for `O=C(NCCc1ccc(Cl)cc1)c1cccc(N2CCCC2=O)c1` is 54.9% (active); for `CN(C)c1ccc(CNC23CN4CN(CN(C4)C2)C3)cc1` it is 2.1%.
`C[C@@H]1CN([C@H](C)CO)C(=O)c2cc(NC(=O)c3ccncc3)ccc2O[C@H]1CN(C)C(=O)Nc1ccc(C(F)(F)F)cc1`: the reporter increase is 8.53%.
In the case of `CCOc1ccccc1/C=N/Nc1nc2ccccc2o1` it was 25.5%; in that of `O=C(C[C@@H]1CC[C@H](NC(=O)C2CC2)[C@@H](CO)O1)NCc1ccncc1`, -3.99%; in that of `CC(Cc1cccs1)NC(=O)c1cccc(Cl)c1` (stereo not given), 59.9% (active).
In the case of `CCc1cc(C(=O)Nc2nnc(C3CC3)s2)sc1C` it was 53.3% (active); in that of `CC(C)C(C)NC(=O)COc1ncnc2ccccc12` (stereo not given), -6.72%.
The figure for `O=C(OCc1ccc(-c2ccccc2)cc1)c1cccc(O)c1` is 56.3% (active).
As for `C[C@@H]1CN([C@H](C)CO)C(=O)Cc2cc(NC(=O)C3CCCCC3)ccc2O[C@@H]1CN(C)S(C)(=O)=O`, the reporter increase was -5.11%.
Regarding `C[C@@H](NC(=O)C[C@@H]1CC[C@@H]2[C@H](COC[C@@H](O)CN2C(=O)Nc2cccc(F)c2)O1)c1ccccc1`, the reporter increase is 11.2%.
As for `COc1ccc(Nc2ncnc3ccc(Br)cc23)c(OC)c1`, the reporter increase was -66.9%.
The figure for `O=C(c1cc(-c2cccc(O)c2)on1)N1CCc2ccccc2C1` is 10.2%; for `COc1cc(-c2nnc(NC(=O)C3=COCCO3)o2)cc(OC)c1OC` it is -0.666%; for `O=C(COC(=O)c1ccccc1)c1ccc2c(c1)OCCO2` it is 1.23%.
`COC(=O)C1CCN(C(=O)c2cc(=O)[nH]c3ccccc23)CC1`: the reporter increase is -0.707%.
The figure for `COc1ccccc1-c1cnn2c(N3CCOCC3)cc(C)nc12` is 57.3% (active); for `C[C@@H]1CN([C@@H](C)CO)C(=O)c2cccc(N(C)C)c2O[C@@H]1CN(C)S(=O)(=O)c1ccccc1` it is 0.064%.
In the case of `COc1cccc(C(=O)Nc2nnc(S(=O)(=O)N(C)c3ccccc3)s2)c1` it was 3.61%; in that of `O=C(Cc1ccccc1)N/N=C/c1ccc(Cl)cc1Cl`, 3%.
